Compound activity from PubChem.
LDHA inh: blocks human lactate dehydrogenase A | P00338 | purified LDHA, NADH/diaphorase-resazurin fluorescence; stronger effect = lower value | activity change, % (values are at about 110 or 230 µM) | 480,000 tested, 0.15% active; in the data active = activity change below about -30%; inconclusive = mostly about -25% to -30%;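 note: plate controls were DMSO wells for no effect and wells without enzyme for full effect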
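Human LDH5 at 2 nM final in Tris HCl pH 7.4 with 0.06 mM NADH and 0.2 mM pyruvate, reacted 5 minutes at room temperature. Remaining NADH coupled via diaphorase/resazurin; resorufin fluorescence read at 0 and 20 minutes, normalized to enzyme-free and DMSO wells.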
p53 reactivation: re-activators of mutant p53 | H1299 p53-A138V BP100-luciferase reporter, luminescence, 24 h | Potency, µM (titrated, usually from 92.2 µM), without a hit: top-dose activity change, positive = activation, actives largely listed as activators | AID 504706 | 320,000 tested, 0.063% active; note: potency is the fitted concentration of half-maximal effect; % of control where 0% means no effect; nearly all actives have a fitted effect of over 45% in size
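H1299 (p53-null), stable ts p53-A138V + BP100-Luc; 1000 cells/well, Opti-MEM/10% FBS; cpd 4 pt, 1:5; 24 h, 37 deg C, 5% CO2; detection reagent 10 min RT; luminescence.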
PTHR1 agonist: PTHR1 (human) receptor agonism. Q03431. HEK293 GP2 PTHR1 cells, GloSensor cAMP luminescence, 1 h. Potency, µM (doses to about 115 µM), inactives show top-dose activation, actives largely listed as activators. 410,000 tested, 0.075% active. AID 743266; note: potency is the fitted concentration of half-maximal effect; nearly all actives have a fitted effect of over 55% in size
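HEK-293-derived GP2 cells expressing PTHR1 and a GloSensor cAMP reporter, 3,000/well, plated overnight, given luciferin plus IBMX (each 0.5 mM as added) for 1 h at 37 °C, then compound for 1 h at 37 °C. Luminescence was read after 15 min at room temperature.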
RGS4 inh: inhibitors of human regulator of G protein signaling 4. AID 504845. 390,000 tested, 0.039% active. Potency, µM (titrated, usually from 114 µM), without a hit: top-dose activity change, negative = inhibition, hits mostly inhibitors. P49798. Transcreener GDP fluorescence polarization, RGS4-accelerated GTP hydrolysis; note: potency is the fitted concentration of half-maximal effect; % is set by controls: 0 for no effect and ±100 for the full control effect; nearly all actives have a fitted effect of over 75% in size
Target sequence (P49798 whole entry, looked up): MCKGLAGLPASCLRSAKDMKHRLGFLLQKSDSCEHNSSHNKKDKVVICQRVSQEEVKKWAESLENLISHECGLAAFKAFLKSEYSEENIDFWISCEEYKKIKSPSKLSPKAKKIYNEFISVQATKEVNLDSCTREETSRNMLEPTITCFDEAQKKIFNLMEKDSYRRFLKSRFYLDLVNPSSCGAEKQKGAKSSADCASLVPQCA
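MLSMR compounds (23 nl, pin-transferred) preincubated 10 min at room temperature with a 500nM (2x) first reagent, then RGS4 at 900nM (2x) plus Transcreener GDP mix added; fluorescence polarization (620/688 nm) read before and after 90 min at 30 °C.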
BRCA1 expr act: activators of BRCA1 expression; MCF7-BRCA1-FFLuc reporter, luminescence, 48 h; response scale: scaled: vehicle 0%, 10 µM genistein 100%; Potency, µM (highest dose often 46.1 µM), for the others: top-dose activation, most hits filed as activators; 380,000 tested, 1.1% active; AID 624202; note: potency is the fitted concentration of half-maximal effect; nearly all actives have a fitted effect of over 80% in size
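Reporter cells (MCF7, BRCA1 promoter-firefly luciferase) received library compounds across a concentration series for 48 h. End-point luminescence was measured and concentration-effect curves derived after normalization.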
Numbers without * were called inactive; i = inactive; u = inconclusive; x = no result shown; [ ] = remark or other dose. Hits are enriched below; roughly 1.1% of the tested compounds scored in any of these assays. Unless noted, calls come from the whole dose curve; as a rule, active = well fitted curve in the direction sought with a large enough effect; inconclusive = small, poorly fitted or top-dose-only effect, or another doubt; inactive = no such curve, though single readings can be large; an effect the other way counts as inactive or inconclusive.

SMILES	LDHA inh	p53 reactivation	PTHR1 agonist	RGS4 inh	BRCA1 expr act
Cc1ccc(C(=O)c2cc3ccccc3o2)cc1C	-6	u	-38%	21%	11µM*
NC(=O)c1cccnc1Nc1ccccc1F	-7	u	-26%	30%	u
COc1ccc(/C=C/c2nnc(NC(C)=O)s2)cc1	-4	2%	i	u	u
COc1cc(OC)cc(C(=O)Nc2ccc3c(c2)OCCO3)c1	1	11%	-23%	-16%	13µM*
CN(CC(=O)Nc1c(Cl)cccc1Cl)C(=O)c1ccc2ccccc2n1	-7	7%	i	7%	-6%
Cc1cc(-c2ccc(C(=O)O)s2)cnc1N	-11	2%	-7%	27%	7.1µM*
CCn1c(C)cc(-c2csc(NCc3ccccc3OC)n2)c1C	9	x	x	x	x
Cc1cc(-c2nnc(CCC(=O)N(C)CCc3ccccc3)o2)no1	-3	6%	-15%	1%	19%
CCNC(=O)c1ccc(CSc2ccc(Cl)cc2)cc1	0	0%	i	-44%	29%
Cc1cc2oc(C(=O)NCC(c3ccco3)N3CCCCC3)cc(=O)c2cc1C (configuration not stated)	-22	x	x	x	x
O=C(c1cc(-c2cccc(Cl)c2)on1)N1CCCCCC1	-6	u	-13%	10%	13µM*
CN(C)S(=O)(=O)c1cccc(NC(=O)c2ccccc2Oc2ccccc2)c1	6	x	x	x	x
Cc1cc(C)c(NC(=O)Cc2c[nH]c3ccccc23)c(Cl)c1	-12	x	x	x	x
O=[N+]([O-])c1cccc2nc(/C=C/c3ccccc3C(F)(F)F)ccc12	6	x	x	x	x
CCOc1ccc(CNCc2cccs2)cc1OC	0	x	x	x	x
c1csc(CN2CCOCC2)c1	-31*	0%	11%[57.5 µM]	3%	-7%
Cc1ccc(CN2CCC(N3CC(C)OC(C)C3)CC2)cc1 (configuration not stated)	-32*	-2%	-11%	22%	1%
c1ccc(COc2ccc(OCCn3cncn3)cc2)cc1	1	u	-64%[57.5 µM]	-30%	59%
CC(C)c1ccc2[nH]c3nc(SCC(=O)N4CCOCC4)nnc3c2c1	-6	25%	-14%	-4%	11µM*
COc1ccccc1OCc1csc(N)n1	4	-11%	i	-16%	3%
O=C(Oc1oc(-c2ccco2)nc1C=Nc1ccccc1)c1ccoc1	2	18%	13%	-14%	27%
CSCCC(NC(=O)c1ccc2ccccc2n1)C(=O)NC1CC1 (configuration not stated)	9	x	x	x	x
COc1ccc(SCCc2nnc(-c3ccccc3)o2)cc1	0	-1%	-13%	-10%	-2%
CCCCN1C(=O)C(=O)N(Cc2ncc(-c3ccc(F)cc3)o2)C1=O	2	x	x	x	x
Clc1ccc(-c2nc(CSc3ccccn3)cs2)cc1	-18	x	-37%	x	10µM*
SMILES	LDHA inh	p53 reactivation	PTHR1 agonist	RGS4 inh	BRCA1 expr act
Cc1cc(C(C)(C)C)ccc1NC(=O)CC(C)(C)CC(=O)O	-2	u	-21%	-16%	13µM*
O=C(COc1ccccc1)NC12CC3CC(CC(C3)C1)C2	-17	x	x	x	x
CCCCCn1cnc2sc(-c3ccccc3)cc2c1=O	1	11%	-7%[57.5 µM]	-6%	5µM*
O=C(NCC1CCCO1)c1sc2cc(Cl)ccc2c1Cl (configuration not stated)	-12	u	i	12%	10µM*
CC1CCC(NC(=O)CCNC(=O)c2ccc(Br)cc2)CC1 (configuration not stated)	-3	u	-7%	11%	4.5µM*
Cc1ccc(NC(=O)C2Cc3ccccc3C(=O)O2)cc1 (configuration not stated)	-11	24%	-17%	6%	4µM*
CCn1c(-c2ccc(C(C)(C)C)cc2)n[nH]c1=S	-6	u	-11%	u	-2%
CC(C)c1ccc(-n2ccnc(NCc3ccccc3)c2=O)cc1	5	x	x	x	x
CCc1nc2oc3ccc(C)cc3c(=O)c2cc1C(=O)OC	0	5%	-5%	-2%	6.3µM*
CC1=NN(C(N)=S)C(=O)C1N=Nc1ccc(F)cc1 (configuration not stated)	-1	25µM*	-2%	-22%	40%
